The campaign covered roughly 94,000 compounds. About 6,200 (6.6%) were called active. Inconclusive results (about 31%) are left out. Calls follow the shape of the dose curve; as a rule, active = well fitted inhibition curve with a large enough effect; inconclusive = small, poorly fitted or top-dose-only effect; inactive = flat fitted curve, though single readings scatter. The entries come from a sample that favours actives as a whole. Entries that show only a call come without a potency.
Assay: Cytotoxic Profiling in HEK 293 Cell Line of Diverse Libraries Using Quantitative High-Throughput Screening; also: nearly all actives have a fitted effect of over 60% in size
Details: HEK 293 viability, ATP luminescence (CellTiter-Glo), 48-72 h; series mostly up to 115 µM
Procedure, shortened: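 Pintool-delivered compounds were incubated with HEK 293 cells (250 cells/well) at 37 degree Celsius for 48 or 72 hr. ATP-dependent luminescence (CellTiter-Glo) then reported remaining viable cells.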
For `COc1ccc(NC(=O)CCC2CCN(S(=O)(=O)c3ccc(C)cc3)CC2)cc1F`, the Potency was “inactive”. For `FC(F)(F)c1cccc(-c2cc(C3=CCOCC3)c3cncn3c2)c1`, the Potency was 100 µM (active). For `CC(=O)N1CCC(Cc2ccc(C(=O)NC3CC3)cc2)CC1`, the Potency was “inactive”. For `CC1(C)[C@H](Cc2cc(CC3CCCCC3)on2)C[C@@H]1NC1CCOCC1`, the Potency was 28.2 µM (active). With `Cc1ncsc1C(=O)N1CCC2(CC1)OC(=O)N(Cc1ncccn1)C2(C)c1ccccc1` (centres undefined) the Potency was “inactive”. For `O=C(NCc1ccccc1)c1ccc2nc(-c3ccnc(Cl)c3)oc2c1`, the Potency was “inactive”. In the case of `Cc1ccc(S(=O)(=O)N2CCCC(CCC(=O)N(C)C)C2)cc1` (centres undefined), the Potency is reported as “inactive”. With `Cc1ccc(CN2CCOCCNC(=O)CC2)o1` the Potency was “inactive”. For `Cc1cccc(-c2noc([C@@H]3Cc4nc[nH]c4CN3C(=O)CCC(=O)O)n2)c1`, the Potency was “inactive”. In the case of `CN(CC1CCOC1)C(=O)c1ccccc1Br` (centres undefined), the Potency is reported as “inactive”. For `CC(=O)N1CCCC2(C1)CN(C)c1ccc(C(=O)NC3CC3)cc12` (centres undefined), the Potency was “inactive”. With `Cc1nsc(NC(=O)N2CCC(C(=O)N3CCCC3)CC2)n1` the Potency was “inactive”. For `COc1ccc(S(=O)(=O)N2CCC(N(C(=O)C3CC3)C3CCOCC3)CC2)cc1`, the Potency was “inactive”. In the case of `Cc1ccccc1C(=O)NCc1c[nH]c2ncccc12`, the Potency is reported as “inactive”. For `Cc1cc(C(=O)NCC2Cn3cccc3C(=O)N2CC(C)C)n(C)n1` (centres undefined), the Potency was “inactive”. For `Cc1noc([C@@H]2CC(F)(F)CN2C(=O)c2cc(C)on2)n1`, the Potency was “inactive”. In the case of `CCn1ccc(C(=O)NC2CCCN(c3cc(-c4ccc(F)cc4)[nH]n3)C2)n1` (centres undefined), the Potency is reported as “inactive”. For `Cc1nnc2ccc(N3CCC(NC(=O)c4ccccc4Cl)C3)nn12` (centres undefined), the Potency was “inactive”. With `COCCCNc1cc(-c2ccsc2)nc2c(C)noc12` the Potency was “inactive”. With `Cn1cc(CN2CC[C@H](c3nnc(-c4cccnc4)o3)C2)c2ccccc21` the Potency was “inactive”. In the case of `O=C(O)C[C@@H]1CCN(C(=O)c2ccc(C(F)(F)F)cc2)C[C@@H]1CCN1CCN(c2ccc(F)cc2)CC1`, the Potency is reported as “inactive”. With `c1cnc2nc(C3CCCCN3)[nH]c2c1` (centres undefined) the Potency was “inactive”. In the case of `Cc1ccccc1S(=O)(=O)N1CCN(C(=O)N2CC3CC(C2)[C@H]2CCCC(=O)N2C3)CC1` (some centres undefined), the Potency is reported as “inactive”. For `CN(C)c1ccc(C(=O)N2CCN3C(=O)N(Cc4ccccc4)C(=O)[C@H]3C2)cc1`, the Potency was “inactive”. For `Cc1nn(CCO)cc1-c1c(-c2ccccc2)ncn1CC(=O)O`, the Potency was “inactive”. With `COc1ccc(CNC(=O)[C@@H]2Cc3cn(Cc4ccncc4)c4cccc(c34)[C@H](CC(C)C)N2)cc1` the Potency was 39.8 µM (active). In the case of `CN(C)[C@@H]1CO[C@H](CNS(=O)(=O)c2ccccc2)[C@H]1O`, the Potency is reported as “inactive”. In the case of `O=C(C1CCCCC1)N1CC2(Cc3ccccc3NC2=O)C1`, the Potency is reported as “inactive”. In the case of `Cc1cccc(CN2CCc3ncc(C(=O)NCc4ccccc4)n3CC2)n1`, the Potency is reported as 100 µM (active). For `COc1ccc(CC(=O)NC2CCCc3c2[nH]c2ccccc32)cc1` (centres undefined), the Potency was 35.5 µM (active). With `CCN(C(=O)CCC(=O)N1CCc2c(c(-c3nncn3CC)nn2C)C1)c1ccccc1` the Potency was “inactive”. With `CCCCCC(=O)N1CC[C@H]2COC(=O)N2c2cc(F)ccc2C1` the Potency was “inactive”. For `Cc1ccc([S+](=O)([O-])N2CCC3(CC2)CC(=O)N(c2ccccc2)c2ccccc2O3)cc1`, the Potency was 25.1 µM (active). In the case of `COc1ccccc1C(=O)NCC1COc2ncncc2C(=O)N1Cc1ccccc1` (centres undefined), the Potency is reported as “inactive”. In the case of `O=C(c1ccccc1)N1Cc2ccccc2CC2(CCCN2CC2CCNC2)C1` (centres undefined), the Potency is reported as 79.4 µM (active). In the case of `COC(=O)C[C@H]1CN(C(=O)OC(C)(C)C)CCN1`, the Potency is reported as “inactive”. With `CO[C@H]1C(=O)N(C2CCN(S(=O)(=O)c3c(C)nn(C)c3C)CC2)[C@H]1c1ccncc1` the Potency was “inactive”. With `CC(C)(Oc1nn(Cc2cccc(Cl)c2)c2ccccc12)C(=O)Nc1cccnc1` the Potency was 35.5 µM (active). With `Cn1cnc(S(=O)(=O)N2CCOCCNC(=O)[C@@H]3CCC[C@@H]32)c1` the Potency was “inactive”. In the case of `COc1ccc(CNC(=O)Cn2cccc2-c2nc(-c3ccc(F)cc3)no2)cc1`, the Potency is reported as “inactive”. With `CN1C[C@H](NS(C)(=O)=O)CCC[C@@H](C(=O)N(C)Cc2cccnc2)CC1=O` the Potency was “inactive”. For `Cn1cnc(S(=O)(=O)N2CCC(c3noc(-c4ccccc4)n3)C2)c1` (centres undefined), the Potency was “inactive”. For `Cc1cccc(OCCc2noc(C3CCCN(Cc4ccccc4C#N)C3)n2)c1` (centres undefined), the Potency was 89.1 µM (active). For `CCOCc1nc(C2CCCN(C(=O)NC(C)C)C2)no1` (centres undefined), the Potency was “inactive”. In the case of `COc1ccc(CNC(=O)NCC(=O)N2CCCCCCNC(=O)CC2c2ccccc2)cc1` (centres undefined), the Potency is reported as “inactive”. With `CC1(COCC2CC2)COc2ccc(C(=O)NCc3cccnc3)cc2N1` (centres undefined) the Potency was “inactive”. In the case of `Cc1ccccc1C(=O)N1CCN(C(=O)c2nc3cccnc3n(C3CC3)c2=O)CC1`, the Potency is reported as “inactive”. For `COc1ccc(NC(=O)N2CCCC(Cc3noc(-c4ccccc4)n3)C2)cc1` (centres undefined), the Potency was 35.5 µM (active). With `C=CCNC(=O)C[C@@H]1CCN(C(=O)c2cccnc2)C[C@@H]1CC` the Potency was “inactive”. With `COCCN1CCOC[C@H]2CCN(C(=O)c3sc(C)nc3C)C[C@H]21` the Potency was “inactive”. For `CN1CCCCCCN(S(=O)(=O)N(C)C)CCC1=O`, the Potency was “inactive”. For `COCCn1ccc2cc(C(=O)Nc3ccc4c(c3)C(=O)N3CCC[C@H]3C(=O)N4)ccc21`, the Potency was “inactive”. For `O=C(NCc1ccccc1-n1cncn1)C1CC(=O)N(Cc2ccccn2)C1` (centres undefined), the Potency was “inactive”. For `Cc1nn(-c2ccccc2)c2c1C(C(C)C)N(C1CCN(C(=O)c3ccc(Cl)nc3)CC1)C2=O` (centres undefined), the Potency was “inactive”. For `COc1ccc(-n2nc(C3CCN(C(=O)c4ccc(C)cc4)CC3)[nH]c2=O)cc1`, the Potency was “inactive”. For `Cc1cnc(C2CC2)n1C1CCN(C(=O)C(C)C)CC1`, the Potency was “inactive”. For `Cc1cccc(-c2cccc(CN3CCC(NC(=O)Nc4ccccc4)CC3)c2)c1`, the Potency was 22.4 µM (active). With `Cc1cc2nc3n(c(=O)c2n1CC(=O)Nc1cccc(C(F)(F)F)c1)CCCC3` the Potency was 28.2 µM (active). For `Cc1c(-c2ccc(F)cc2)[nH]c2ccc(CNC(=O)c3ccc(CO)o3)cc12`, the Potency was 31.6 µM (active). With `CC(C)N1CCC(OCCCNC(=O)C2Cn3cccc3C(=O)N2)CC1` (centres undefined) the Potency was “inactive”. In the case of `COCC1CN(C2CCC2)CC12CCN(C(=O)C1CCN(C(C)=O)CC1)CC2` (centres undefined), the Potency is reported as “inactive”. With `COc1ccc(-c2ccc(C(=O)NCc3ccc(F)cc3)cc2)nn1` the Potency was “inactive”. With `O=C(Nc1ccccc1)N1CCc2nc(-c3ccccc3)nc(-c3ccc(Cl)cc3)c2C1` the Potency was “inactive”. In the case of `COc1ccc(OCC2CN(Cc3cccc(F)c3)[S+](=O)([O-])c3cccnc3O2)cc1` (centres undefined), the Potency is reported as 28.2 µM (active). With `Cc1cccc2c(C3CCN(S(=O)(=O)c4cc(Cl)cc(Cl)c4)CC3)c[nH]c12` the Potency was 25.1 µM (active). For `CCOc1cc(C)c(CN2C[C@@H](CN(C)C)C[C@H](CO)C2)cc1C(C)C`, the Potency was 35.5 µM (active). For `O=C(NC1CCCc2c1[nH]c1c(Cl)cccc21)c1ccco1` (centres undefined), the Potency was 44.7 µM (active). In the case of `Cc1cccc(OCC(=O)N2CCCC(n3cc(-c4noc(C)n4)nn3)C2)c1` (centres undefined), the Potency is reported as “inactive”. In the case of `O=C(NCCC1CCN(C(=O)Nc2cc(F)ccc2F)CC1)c1cc(F)ccc1F`, the Potency is reported as “inactive”. In the case of `COCc1ccc2c(c1)c(OC(C)(C)C(=O)NC1CCC(O)CC1)nn2Cc1cccnc1` (centres undefined), the Potency is reported as “inactive”. With `O=C(c1ccc(N2CC3CC(C2)[C@H]2CCCC(=O)N2C3)nc1)N1CCCCC1` (some centres undefined) the Potency was “inactive”. In the case of `COC(=O)[C@@H]1Cc2ncn(Cc3ccc(OC)cc3)c2CN1S(C)(=O)=O`, the Potency is reported as “inactive”. For `CCC(CC)C(=O)N1CCC(N2CCCC(C(=O)NCc3ccccc3)C2)CC1` (centres undefined), the Potency was “inactive”. For `CCn1nccc1C(=O)N1CCC2(CC1)CC(N(Cc1ccc(F)cc1)C1CC1)CCO2` (centres undefined), the Potency was 39.8 µM (active). For `CC/C=C(\C)CN1CCC2(CC1)Cc1ccccc1CNC2=O`, the Potency was “inactive”. For `CN1C(=O)[C@H]2CN(Cc3ccccc3Cl)C[C@H]2C1=O`, the Potency was “inactive”. In the case of `O=C(NC1CCCCC1)C1CN(S(=O)(=O)c2cccc(Cl)c2)CC12CCOCC2` (centres undefined), the Potency is reported as “inactive”. For `O=C(NC1C[C@H]2CC[C@@H](C1)N2S(=O)(=O)c1ccc2c(c1)OCCO2)c1ccc(F)cc1` (some centres undefined), the Potency was “inactive”. For `CC(C)N1C[C@H](O)C[C@H]1c1nnc2n1CCN(C(=O)c1ccccn1)CC2`, the Potency was “inactive”. For `CCn1cc(C(=O)N2C[C@@H](COCC3CC3)[C@H](c3ccccn3)C2)cn1`, the Potency was “inactive”. In the case of `CCOc1ccccc1C(=O)N1CCC(Oc2ncccc2C(=O)N(C)C)C1` (centres undefined), the Potency is reported as “inactive”. For `O=C(c1ccc2c(c1)N(C(=O)c1ccccc1)CC2)N1CCN(c2ccc(Cl)cc2)CC1`, the Potency was 31.6 µM (active). For `CCOC(=O)c1cccc(NC(=O)c2ccc3c(c2)N(C)C2CCCCN2C3=O)c1` (centres undefined), the Potency was 35.5 µM (active). For `CC(C)(C)c1coc([C@@H]2COCCN2Cc2ccc(F)cc2)n1`, the Potency was “inactive”. For `CCOc1ccc(NC(=O)N2CCC3(CC2)SCC(=O)N3Cc2ccco2)cc1`, the Potency was “inactive”. With `COc1ccccc1-n1c(=O)c(C(=O)N2CCN(Cc3ccccc3)CC2)nc2cccnc21` the Potency was “inactive”. With `Cc1cc(S(=O)(=O)N2CCC(n3cnnc3C(C)C)CC2)ccc1F` the Potency was “inactive”. For `CCN1CCN(C(=O)c2ccc3nnc(Cc4ccc(Cl)cc4)n3c2)CC1`, the Potency was “inactive”. With `CC(C)NC(=O)N1CCCC1c1noc(COc2ccc(F)cc2)n1` (centres undefined) the Potency was “inactive”. In the case of `CN(C)S(=O)(=O)N1C[C@@H]2CC[C@H](C1)N(Cc1ccccc1C#N)C2`, the Potency is reported as “inactive”. With `CN(Cc1ccccc1)C(=O)C[C@@H]1CCNC[C@@H]1Cc1cc(-c2ccc(C(C)(C)C)cc2)on1` the Potency was 14.1 µM (active). In the case of `O=S(=O)(Cc1ccccc1)N1CCCC(Cc2nncn2CC2CC2)C1` (centres undefined), the Potency is reported as “inactive”. In the case of `O=C(NCCNC(=O)c1ccccc1F)c1ccc(-c2cccc(C(F)(F)F)c2)cc1`, the Potency is reported as “inactive”. With `CC(=O)NC1(C)CCN(Cc2cccc(-c3ccc(C(=O)c4ccccc4)cc3)c2)C1` (centres undefined) the Potency was 39.8 µM (active). With `O=C(c1ccc2nccn2c1)N1CCOCC1` the Potency was “inactive”. In the case of `c1cc(CN2CCOC[C@H]2c2ncc(-c3ccncc3)[nH]2)ccn1`, the Potency is reported as “inactive”. With `O=C(NCC1CC1)c1cn(C2CN(C(=O)NCCc3ccccc3)C2)nn1` the Potency was “inactive”. For `N#Cc1cccc(-c2c(C(=O)NCc3ccc(F)cc3)nc3sccn23)c1`, the Potency was “inactive”. With `CN(CC1(C)CCOCC1)S(=O)(=O)C1CC1` the Potency was “inactive”.

Reference: PubChem BioAssay AID1345083 (National Center for Advancing Translational Sciences (NCATS), 2018)
Potency is read from the fitted curve at half-maximal effect.
